Among the data in PubChem BioAssay AID1159580 (chemical genetic matrix, 2015) are normalized growth values, retold here.

This experiment in a line: chemical genetic growth profiling, strain panel (AID 1159580).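 Further: tested at 20 µM; growth read once vehicle control cultures reached saturation at 30 °C; 1 = growth at the plate median or of vehicle wells; lower values mean less growth of the strain.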 To be noted: S. cerevisiae deletion strains, growth OD.
[1] abbreviates: locus YAL040C, strain CLN3, hits give low values.
The mark [2] stands for this setting: locus YDR363W, strain ESC2, hits give low values.
The mark [3] stands for this setting: locus YER002W, strain NOP16, hits give low values.
[4] abbreviates: locus YMR263W, strain SAP30, hits give low values.
[5] abbreviates: locus YNL153C, strain GIM3, hits give low values.
Where [6] appears, read: locus YNL175C, strain NOP13, hits give low values.
[7] abbreviates: locus YNL197C, strain WHI3, hits give low values.
Setting [8] is: locus YNL224C, strain SQS1, hits give low values.
Setting [9] is: locus YOR083W, strain WHI5 (second series), hits give low values.
[10] abbreviates: locus YPL241C, strain CIN2, hits give low values.

About 2,000 (36%) of roughly 5,500 compounds were called active. Roughly 18% stayed inconclusive and do not appear here. The list shows a part of the results. Unmarked numbers belong to inactive results. No stated cut-off is given here; in the data, active means normalized growth mostly below about 0.91 (no sharp cut-off); inconclusive means no clear call, values can overlap the other calls; inactive means mostly above about 0.92.

Take `CC(C)C[C@H]1C(=O)N2CCC[C@H]2[C@]2(O)O[C@](NC(=O)[C@@H]3C=C4c5cccc6[nH]c(Br)c(c56)C[C@H]4N(C)C3)(C(C)C)C(=O)N12`: the normalized growth was 0.741 (active) under setting [1]; 0.996 (locus YDR150W, strain NUM1, hits give low values); 1.02 under setting [2]; 1.03 under setting [3]; 1.01 under setting [4]; 1.03 (locus YNL128W, strain TEP1, hits give low values). In addition, the normalized growth runs as follows: under setting [5], 0.974; under setting [6], 1.04; under setting [7], 1.01; under setting [8], 1.01; under setting [9], 1.03; under setting [10], 0.989.
In the case of `CC(C)[C@@]1(NC(=O)[C@@H]2C=C3c4cccc5[nH]cc(c45)C[C@H]3N(C)C2)O[C@@]2(O)[C@@H]3CCCN3C(=O)[C@H](Cc3ccccc3)N2C1=O`, the normalized growth under setting [1] was 0.989; the normalized growth (locus YCL061C, strain MRC1 (second series), hits give low values) was 0.996; the normalized growth under setting [2] is 0.993; the normalized growth under setting [3] is 0.998; the normalized growth under setting [4] was 0.999; the normalized growth (locus YMR307W, strain GAS1, hits give low values) is 0.982. Also, the normalized growth reads like this: under setting [5], 0.99; under setting [6], 1.01; under setting [7], 1; under setting [8], 0.972; under setting [9], 1.04; (locus YPL055C, strain LGE1, hits give low values) 0.99. The normalized growth under setting [10] is 0.998.
